Bioassay records: PubChem, several laboratories
Hits are enriched below; roughly 1.8% of the tested compounds scored in any of these assays.
ARNT-TACC3 inh: ARNT/TACC3 interaction disruption; Q9Y6A5; AlphaScreen His-ARNT PAS-B/GST-TACC3 binding, luminescence; TACC3 fragment carries E629A point mutation; inhibition, % at 9.99 µM; 390,000 compounds, 0.66% hits;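 active = mean inhibition of replicates at least 50% and at least half of replicates each reaching 50%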
iPSC survival up: increases survival of single human iPS cells; AID 602274; hiPSC single-cell survival, ATPlite luminescence; 100% = ROCK inhibitor wells, 0% = DMSO; survival enhancement, % at 20 µM; 360,000 compounds, 0.044% hits; in the data active = survival enhancement above about 18%;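 also: cells exposed to compounds for 16 hours before the ATP read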
INS-1E GSIS act: GLuc luminescence reporter in INS-1E cells, primary screen for activators of glucose-dependent secretion of insulin. INS-1E GLuc reporter insulin secretion, 2-3 h. activation, % at 16.6 µM. 370,000 compounds, 0.61% hits. AID 743287;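 active = lowest replicate activation of at least 40%, so every replicate reaches that level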
ABCB6 inh MLPCN: human ABCB6 transporter inhibition | K562-ABCB6 porphyrin accumulation, flow cytometry, 1 h; hits give low values | fluorescence ratio to DMSO, % at 10 µM | 360,000 compounds, 0.19% hits;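 active = fluorescence ratio to DMSO below 75%, the collection mean minus 3 SD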;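 also: signal is porphyrin accumulated inside mitochondria; lower ratio means ABCB6 inhibition with less porphyrin fluorescence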
Target sequence (Q9NP58 whole entry, looked up): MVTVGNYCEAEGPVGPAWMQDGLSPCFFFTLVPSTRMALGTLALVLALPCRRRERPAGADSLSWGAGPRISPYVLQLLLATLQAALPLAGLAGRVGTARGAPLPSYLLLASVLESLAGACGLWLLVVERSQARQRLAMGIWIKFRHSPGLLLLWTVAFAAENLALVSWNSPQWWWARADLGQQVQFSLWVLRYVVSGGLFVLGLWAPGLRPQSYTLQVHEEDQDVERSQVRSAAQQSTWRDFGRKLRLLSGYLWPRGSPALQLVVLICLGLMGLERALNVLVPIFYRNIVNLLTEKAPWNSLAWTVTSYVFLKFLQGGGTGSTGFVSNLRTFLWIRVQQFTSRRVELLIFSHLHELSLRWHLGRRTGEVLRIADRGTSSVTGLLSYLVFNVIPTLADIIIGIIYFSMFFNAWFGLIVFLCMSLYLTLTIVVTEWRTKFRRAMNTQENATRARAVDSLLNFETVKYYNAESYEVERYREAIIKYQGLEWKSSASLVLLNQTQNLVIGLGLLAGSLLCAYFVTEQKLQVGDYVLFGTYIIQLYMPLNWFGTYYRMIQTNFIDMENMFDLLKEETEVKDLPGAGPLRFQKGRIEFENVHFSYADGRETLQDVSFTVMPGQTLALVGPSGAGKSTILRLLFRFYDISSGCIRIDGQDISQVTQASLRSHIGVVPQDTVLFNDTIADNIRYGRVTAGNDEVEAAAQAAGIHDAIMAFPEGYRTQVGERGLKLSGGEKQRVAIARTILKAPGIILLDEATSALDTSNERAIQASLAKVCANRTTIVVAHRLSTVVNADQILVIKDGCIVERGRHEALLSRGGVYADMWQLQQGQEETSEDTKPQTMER
CendR NRP1 mod: NRP-1/CendR interaction modulation; AID 602438; FAM-RPARPAR peptide binding to NRP-1, fluorescence polarization; O14786; inhibition, % at 25 µM; 360,000 compounds, 0.85% hits;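 active = inhibition or corrected inhibition above about 18%, plus a signal ratio from 0.5 to 1.5, limit read from the data, passing the limit was not always enough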
ABCB6 blocker 1: human ABCB6 transporter inhibition. 700 tested, under 10 active. K562-ABCB6 porphyrin accumulation, flow cytometry, 1 h; hits give low values. ratio response (% of DMSO), % at 10 µM. shares compounds with ABCB6 inh MLPCN. AID 602430;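 active = repeat-averaged ratio response below 75% of DMSO, the collection mean minus 3 SD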;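 also: median porphyrin fluorescence at 575 nm with 488 nm excitation from mitochondria; lower ratio means less porphyrin signal so ABCB6 inhibition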
Each line names hits and unclear results; the compound was inactive in the other large screens (follow-up assays come after a bar, where shown).

COc1ccccc1Oc1ncnc2c1oc1ccccc12	ABCB6 inh MLPCN 69.0 | ABCB6 blocker 1 inactive
Cn1nc(C(F)(F)F)c(-c2cccc(C(F)(F)F)c2)c1NC(=O)Nc1ccc(F)cc1	ABCB6 inh MLPCN 11.0 (no result: ARNT-TACC3 inh) | ABCB6 blocker 1 inactive
CN(C)C(=O)c1cccc(-c2ccc3c(c2)[C@@H]2[C@@H](CCN2S(=O)(=O)c2ccccc2)[C@@H](CO)N3)c1	none (no result: iPSC survival up, ABCB6 inh MLPCN, CendR NRP1 mod)
COc1ccc(NC(=O)C2CCCN2S(=O)(=O)c2ccc(C)cc2)cc1 (stereo not given)	ABCB6 inh MLPCN 45.0 | ABCB6 blocker 1 inactive
CCOc1ccc(NC(=O)c2sc3nc4n(c(=O)c3c2C)CCC4)cc1	none | ABCB6 blocker 1 inactive
O=C(O)CSCC(=O)N1CCCN(c2nccc(C(F)(F)F)n2)CC1	none
Cc1ccc(F)c(S(=O)(=O)NC(=O)C2(C)CCN2C(=O)Cc2cc(F)ccc2F)c1 (stereo not given)	none (no result: ARNT-TACC3 inh) | ABCB6 blocker 1 inactive
Clc1nc2c(-c3ccccc3)nnn2c2ccccc12	none (no result: ARNT-TACC3 inh)
CC(=O)Nc1cccc(-c2ccnc3c2CC(C(=O)Nc2cccnc2)O3)c1 (stereo not given)	none (no result: ARNT-TACC3 inh) | ABCB6 blocker 1 inactive
COCC(=O)N1CC2(CN(Cc3ccc(OC)cc3)C2)c2c([nH]c3cc(OC)ccc23)[C@@H]1CO	none (no result: ARNT-TACC3 inh, iPSC survival up, ABCB6 inh MLPCN, CendR NRP1 mod)
CS(=O)(=O)N1C[C@H](O)COC[C@@H]2O[C@@H](CC(=O)NCCc3ccncc3)CC[C@H]21	none (no result: iPSC survival up, ABCB6 inh MLPCN, CendR NRP1 mod)
CCCC(=O)N1CC2(CCN(Cc3cccnc3)CC2)c2c([nH]c3cc(OC)ccc23)[C@H]1CO	none (no result: ARNT-TACC3 inh, iPSC survival up, ABCB6 inh MLPCN, CendR NRP1 mod)
Cc1noc(C)c1S(=O)(=O)N(C)C[C@@H]1Oc2ccc(NC(=O)CCCCCC(=O)Nc3ccccc3N)cc2CC(=O)N([C@H](C)CO)C[C@H]1C	none (no result: ARNT-TACC3 inh, iPSC survival up, ABCB6 inh MLPCN, CendR NRP1 mod)
CC1CCCCC1NC(=O)c1cc2c(s1)CS(=O)(=O)C2 (stereo not given)	ABCB6 inh MLPCN 71.0 (no result: INS-1E GSIS act) | ABCB6 blocker 1 inactive
C[C@H]1CN([C@@H](C)CO)C(=O)Cc2cc(NS(=O)(=O)c3ccc(Cl)cc3)ccc2O[C@@H]1CN(C)S(C)(=O)=O	none (no result: iPSC survival up, ABCB6 inh MLPCN, CendR NRP1 mod)
CO[C@@H]1CN(C)C(=O)c2ccc(NC(=O)c3nc4ccccc4s3)cc2OC[C@@H](C)N(Cc2cncnc2)C[C@@H]1C	none (no result: ARNT-TACC3 inh, iPSC survival up, ABCB6 inh MLPCN, CendR NRP1 mod)
Cc1ccc2ccc(C(Nc3ccccn3)c3ccccc3)c(O)c2n1 (stereo not given)	none (no result: INS-1E GSIS act)
COc1ccc2c3c(n(C)c2c1)[C@@H](CO)N(C(=O)Cc1ccccc1)CC31CCN(C(=O)Cc2ccccc2)CC1	none (no result: ARNT-TACC3 inh, iPSC survival up, ABCB6 inh MLPCN, CendR NRP1 mod)
CO[C@@H]1CN(C)C(=O)c2cc(NC(=O)C3CC3)ccc2OC[C@H](C)N(Cc2ccc(F)cc2)C[C@H]1C	none (no result: iPSC survival up, ABCB6 inh MLPCN, CendR NRP1 mod)
CCC1=C(OC(=O)N(CC)CC)N2C(=O)OC(=NCCOC)[C@]2(Cc2ccccc2)[C@H]2C1=CC[C@H]1C(=O)N(CC)C(=O)[C@H]12	none
O=C(NCc1ccc(F)cc1)c1c2c(nc3ccccc13)CCC2	none
Cc1ccc(C(=O)Nc2cc(C)nn2CCC#N)cc1	ABCB6 inh MLPCN 74.0 | ABCB6 blocker 1 inactive
COc1cc(-c2nnc(CSc3nnc(Nc4ccc(C(C)C)cc4)s3)o2)cc(OC)c1OC	ABCB6 inh MLPCN 74.0 | ABCB6 blocker 1 inactive
Cc1noc(C)c1CSc1ccc(Br)cc1	ABCB6 inh MLPCN 71.0 | ABCB6 blocker 1 inactive
COc1ccccc1C1CCN(Cc2c(C)[nH]c3ccccc23)CC1	ABCB6 inh MLPCN 26.0 | ABCB6 blocker 1 inactive
Cc1cccc(NC(=O)CN2CCN(C(=O)c3c(C)nn(Cc4ccccc4)c3C)CC2)c1C	ABCB6 inh MLPCN 56.0 (no result: INS-1E GSIS act) | ABCB6 blocker 1 inactive
CCCC(C(=O)NC1CCCC1)N(Cc1ccc(OC)cc1)C(=O)c1snc(C(N)=O)c1N (stereo not given)	none
COc1ccc(NC(=O)c2cccc(S(=O)(=O)N3CCCCC3)c2)c(OC)c1	ABCB6 inh MLPCN 13.0 | ABCB6 blocker 1 inactive
COC(=O)c1ccc(NC(=S)NCCCn2ccnc2)cc1	none
Cc1cc(C)cc(NC(=O)c2sc3nc4n(c(=O)c3c2C)CCC4)c1	none
Cc1ccccc1-c1cnc(C(O)c2cccc(C)c2C)[nH]1 (stereo not given)	ABCB6 inh MLPCN 70.0 (no result: ARNT-TACC3 inh) | ABCB6 blocker 1 inactive
O=C(Nc1ccc(NC(=O)C2CC2)nc1)c1cccnc1	ABCB6 inh MLPCN 68.0 (no result: INS-1E GSIS act) | ABCB6 blocker 1 inactive
C[C@@H]1CN([C@H](C)CO)C(=O)Cc2cc(NS(=O)(=O)c3cn(C)cn3)ccc2O[C@@H]1CN(C)S(C)(=O)=O	none (no result: iPSC survival up, ABCB6 inh MLPCN, CendR NRP1 mod)
Cc1c(C(=O)Nc2ccccc2F)sc2nc3n(c(=O)c12)CCC3	none | ABCB6 blocker 1 inactive
CCOc1ccc(NC(=O)Nc2cc(OCC(F)(F)F)cc(OCC(F)(F)F)c2)cc1	none
C[C@H](CO)N1C[C@H](C)[C@H](CN(C)S(=O)(=O)c2ccc(Cl)cc2)Oc2c(NC(=O)Nc3ccc(C(F)(F)F)cc3)cccc2C1=O	none (no result: iPSC survival up, INS-1E GSIS act, ABCB6 inh MLPCN, CendR NRP1 mod)
CCOc1ccc(/C=C/C(=O)Nc2ccc(C(N)=O)cc2)cc1OC	none
CC1(C)CC(=O)C(C2C3=C(CC(C)(C)CC3=O)Oc3ccc4ccccc4c32)C(=O)C1 (stereo not given)	ABCB6 inh MLPCN 74.0 | ABCB6 blocker 1 inactive
COc1ccccc1CNC(=O)c1ccc2nc3[nH]c4ccccc4c3nc2c1	none (no result: ARNT-TACC3 inh)
O=C(O)COCC(=O)N1CCCN(c2nccc(C(F)(F)F)n2)CC1	ABCB6 inh MLPCN 50.0 (no result: INS-1E GSIS act) | ABCB6 blocker 1 inactive
Cc1cccc(C(O)c2ncc(-c3ccccc3Cl)[nH]2)c1C (stereo not given)	none (no result: ARNT-TACC3 inh, INS-1E GSIS act)
CC1(C(=O)NS(=O)(=O)c2ccc(C#N)cc2)CCN1C(=O)Cc1cc(F)ccc1F (stereo not given)	none (no result: ARNT-TACC3 inh, INS-1E GSIS act) | ABCB6 blocker 1 inactive
CC(=O)OCC1OC(OCc2cn(C[C@H]3CC[C@@H]([C@@H]4CC[C@H](Cn5cc(COC6OC(COC(C)=O)C(OC(C)=O)C(OC(C)=O)C6OC(C)=O)nn5)O4)O3)nn2)C(OC(C)=O)C(OC(C)=O)C1OC(C)=O (stereo not given in full)	none (no result: INS-1E GSIS act)
CCOc1ccc(C(=O)N[C@H](C(=O)Nc2ccc(OC)c(S(=O)(=O)N3CCOCC3)c2)C(C)C)cc1	ABCB6 inh MLPCN 73.0 | ABCB6 blocker 1 inactive
CC1CCN(CCNC(=O)CCS(=O)(=O)c2ccc(Br)cc2)CC1	ABCB6 inh MLPCN 7.0 (no result: INS-1E GSIS act) | ABCB6 blocker 1 inactive
NC(=S)Cc1nc2n(n1)Cc1ccccc1-2	ABCB6 inh MLPCN 70.0 | ABCB6 blocker 1 inactive
O=C(Nc1ccnn1C1CCN(C(=O)c2ccc(F)c(Cl)c2)CC1)C1CC1	none
COc1cc2cc(Oc3ccc4ccc(=O)oc4c3)c(=O)oc2cc1O[C@@H]1O[C@H](CO)[C@@H](O)[C@H](O)[C@H]1O	none
Cc1nn(-c2ccccc2)c(C)c1/C=N/n1cnnc1	none
C[C@@H]1CN([C@H](C)CO)C(=O)c2cccc(NS(=O)(=O)c3ccc(F)cc3)c2O[C@@H]1CN(C)Cc1ccc(C(F)(F)F)cc1	none (no result: iPSC survival up, ABCB6 inh MLPCN, CendR NRP1 mod)
